Sfp inh – inhibitors of Bacillus subtilis Sfp phosphopantetheinyl transferase. Q9F4F7. Biochemical Sfp PPTase activity, qHTS. Potency, µM, inactives show largest response in the series, negative = inhibition, most hits filed as inhibitors. 3.5% of 310,000 active. AID 1490;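 further: the enzyme is Sfp with the accession as filed and its product quenches rhodamine fluorescence; 0% = enzyme reaction without inhibitor and -100% = no enzyme wells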
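Buffer: 50 mM Hepes-Na pH 7.6, 10 mM MgCl2, 0.01% Nonidet P-40, 0.01% BSA. Enzyme 15 nM, pre-exposed to compound 15 min; substrates then added and fluorescence change tracked over 30 min.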
HP1b chromo inh – inhibitors of HP1-beta chromodomain binding to methylated histone tails | P83916 | AlphaScreen HP1-beta / biotin-H3K9me3 peptide binding | Potency, µM (titrated, usually from 114 µM), for the others: at the top dose activity change, negative = inhibition, actives largely listed as inhibitors | 0.56% of 390,000 active; further: nearly all actives have a fitted effect of over 70% in size
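Compound inhibition of the preformed complex between 50 nM HP1-beta and 50 nM biotinylated H3K9me3 peptide was read by AlphaScreen. Buffer was PBS pH 7.4 with 0.01% Tween-20. Incubations ran 30 min at room temperature, with 10 ug/mL donor/acceptor beads.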
PLK1 PBD inh – blocks phosphopeptide binding to human PLK1 polo-box domain. Plk1 PBD binding of FITC phosphopeptide, fluorescence polarization. AID 720504. P53350. 2.8% of 360,000 active. Potency, µM, for inactives: max response, negative = inhibition, actives largely listed as inhibitors; further: series mostly up to about 57 µM; on the % scale 0 is the no-effect control and ±100 the full control effect; nearly all actives have a fitted effect of over 65% in size
Target sequence (P53350 whole entry, looked up, the tested form may be a part): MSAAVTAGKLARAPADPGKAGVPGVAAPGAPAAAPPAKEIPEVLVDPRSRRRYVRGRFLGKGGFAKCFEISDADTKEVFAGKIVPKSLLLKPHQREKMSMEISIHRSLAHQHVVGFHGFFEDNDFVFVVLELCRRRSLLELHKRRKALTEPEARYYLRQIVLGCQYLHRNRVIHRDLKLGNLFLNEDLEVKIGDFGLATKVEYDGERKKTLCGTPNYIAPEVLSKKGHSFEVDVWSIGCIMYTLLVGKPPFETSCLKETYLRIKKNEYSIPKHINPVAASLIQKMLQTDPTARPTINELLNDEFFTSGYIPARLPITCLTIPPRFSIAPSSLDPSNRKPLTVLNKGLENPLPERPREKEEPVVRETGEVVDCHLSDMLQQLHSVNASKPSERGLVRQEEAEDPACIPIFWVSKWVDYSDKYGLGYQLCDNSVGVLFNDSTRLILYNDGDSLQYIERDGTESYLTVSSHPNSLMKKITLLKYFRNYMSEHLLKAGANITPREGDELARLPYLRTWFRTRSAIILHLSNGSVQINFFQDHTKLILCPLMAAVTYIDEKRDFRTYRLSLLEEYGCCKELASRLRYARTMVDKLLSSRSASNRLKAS
BAZ2B block – BAZ2B (human) inhibition; Q9UIF8; 4.4% of 360,000 active; Potency, µM (highest dose often 114 µM), inactives show at the top dose activity change, negative = inhibition, most hits filed as inhibitors; AlphaScreen BAZ2B-H3K14Ac peptide displacement; further: on the % scale 0 is the no-effect control and ±100 the full control effect; nearly all actives have a fitted effect of over 60% in size
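Protein-peptide AlphaScreen: BAZ2B 50 nM, b-H3K14Ac 50 nM, 1x PBS pH 7.4 + 0.01% Tween-20. Preincubation 30 min RT; cpd 30 min RT (top 110 uM); beads 20 min RT, light-protected.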
JMJD2A Tudor – inhibitors of human JMJD2A Tudor domain; 4.4% of 390,000 active; Potency, µM (doses to about 114 µM), inactives show at the top dose activity change, negative = inhibition, actives largely listed as inhibitors; AlphaScreen JMJD2A-Tudor / H3K4me3 peptide binding; further: on the % scale 0 is the no-effect control and ±100 the full control effect; nearly all actives have a fitted effect of over 50% in size
G9a block – G9a (human) methyltransferase inhibition; Q96KQ7; G9a H3K9 monomethylation, AlphaScreen, 2 h; Potency, µM (highest dose often 102 µM), for the others: at the highest dose activity, negative = inhibition, actives largely listed as inhibitors; 8.8% of 350,000 active; further: on the % scale 0 is the no-effect control and ±100 the full control effect; nearly all actives have a fitted effect of over 75% in size
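Readings reflect AlphaScreen signal from monomethyl-H3K9 antibody detection. HMT at 20 nM; substrate b-H3K9 500 nM; cofactor SAM 20 uM; 2 h RT reaction; compounds tested as titrations in qHTS with 15 min preincubation.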
Active calls of the source: *; ? = inconclusive; nt = not tested or not shown; ! = a repeat was not active; [ ] = another dose, or the depositor's remark. An excerpt weighted towards active compounds, which were near 12% of everything screened. The call rests on the fitted dose curve; in most records, active means well fitted curve in the direction sought with a large enough effect; inconclusive means small, poorly fitted or top-dose-only effect, or another doubt; inactive means no such curve, though single readings can be large; an effect the other way counts as inactive or inconclusive. Potency means the concentration at half of the fitted maximal effect.

SMILES	Sfp inh	HP1b chromo inh	PLK1 PBD inh	BAZ2B block	JMJD2A Tudor	G9a block
COc1c(C)cc(Br)cc1C(=O)NC(=S)NCc1ccco1	-6.0%	55.7%	-3.6%	12.2%	10.3%	46.6%
Cc1nc(C)c(C(=O)C2=C(O)C(=O)N(CCN3CCOCC3)C2c2cccs2)s1 (centres undefined)	-20.9%	35.1%	-6.8%	-32.2%	?	?
CCc1ccc(C2Sc3ccccc3NC3=C2C(=O)c2ccccc23)cc1 (centres undefined)	nt	?	nt	nt	25.1µM*	10µM*
Cc1ccc(CNC(=O)c2ccc3c(=O)n(CC4CCCO4)c(=S)[nH]c3c2)cc1 (centres undefined)	0.4%	24.6%	-5.7%	3.4%	-9.6%	2.2%[59 µM]
N#Cc1cccc(NC(=O)N2CC[C@@]3(CCCN(C(=O)c4cccc(F)c4)C3)C2)c1	-4.0%	nt	nt	nt	nt	1.9%[12.7 µM]
COc1ccc(NC(=S)NCCN2CCC(C)CC2)cc1Cl	2.51µM*	-17.1%	10.6µM*	-6.2%	-27.1%	11.2µM*
O=C(CCN1C(=O)/C(=C/c2ccccc2F)SC1=S)Nc1cccnc1	1.1%	-5.9%	-15.3%	1.12µM*	?	nt
CN(C)c1ccc(CNC(=O)C2CCN(Cc3cc4ccccc4n3Cc3ccccc3)CC2)cc1	nt	-22.0%	nt	3.55µM*	11.2µM*	11.2µM*
O=c1c(-c2n[nH]c(=S)n2-c2ccccc2)cccn1Cc1cccc(Cl)c1	12.8%	10.6%	-9.4%	-17.2%	28.2µM*	3.55µM*
O=C(O)Cc1sc(Nc2ccccc2)nc1-c1cccs1	50.1µM*	-25.5%	21.2µM*	-25.8%	-15.4%	-0.3%[12.7 µM]
COc1ccc(CCN2CC(C(=O)NCCc3ccc(C)cc3)CC2=O)cc1OC (centres undefined)	9.9%	-12.2%	-9.6%	56.2µM*!	-35.2%	1.7%[59 µM]
Cc1ccc(C)n1-c1ccc(-c2ccn[nH]2)cc1	16.9%	-2.2%	-3.8%	-24.9%	-28.5%	?
CCCCN1CCC(=O)C(C(=O)OCC)=C1C(=O)OCC	nt	46.2%	-5.4%	nt	-11.5%	nt
COc1ccccc1/C=C/C=C(\C#N)C(=O)NC(C)c1ccccc1 (centres undefined)	23.6%	-15.6%	-12.3%	-14.3%	-23.3%	-7.7%
CCN(CC)CCNc1nc(-c2cccs2)c(CC(=O)O)s1	56.2µM*	?	-18.5%	20µM*	5.62µM*	8.91µM*
N#CC1=C(S)N(c2ccccc2)C(c2ccc(-c3cccc(Cl)c3)o2)NC1=O (centres undefined)	28.2µM*	-15.5%	23.8µM*	?	?	?
COc1ccccc1CCNC(=O)C(=O)NCC1CCCN1S(=O)(=O)c1ccccc1 (centres undefined)	nt	54.2%	0.3%	1.5%	-9.3%	0.4%[0.501 µM]
CC(C)CNC(=O)C(=O)Nc1c2c(nn1-c1ccccc1)CS(=O)(=O)C2	nt	-20.0%	nt	-28.0%	?	?
Cc1ccc(C)c(N2CCN(C(=O)Cn3c(=O)c4cccn4c4ccc(F)cc43)CC2)c1	nt	29.5%	nt	?	-21.4%	-13.1%[59 µM]
O=C1/C(=C\c2ccco2)NC(=S)N1c1ccccc1	-16.7%	?	?	-5.5%	56.2µM*	nt
Cc1nn(CC(=O)c2cccc(Cl)c2)c(C)c1[N+](=O)[O-]	11.4%	21.5%	2.0%	-8.9%	-9.6%	-0.9%
CS(=O)(=O)c1nc(S(=O)(=O)c2ccc(Cl)cc2)c(NCc2ccccn2)s1	8.5%	26.2%	-8.2%	15.0%	-16.2%	39.8µM*
CCCCCC#CCC#CCC#CCC#CCCCC(=O)O	-14.6%	nt	nt	3.98µM*	nt	10µM*
O=C1CCCN1c1ccc(N2CCCC2=O)cc1	21.5%	46.4%	-10.5%	8.4%	-0.3%	13.5%[59 µM]
COc1ccc(-c2coc3c(C(=O)NC4CCCCC4)cccc23)c(C)c1	nt	nt	-0.9%	nt	nt	nt

High-throughput results deposited in PubChem BioAssay by National Center for Advancing Translational Sciences (NCATS).
